Assay [1] is described as follows: qHTS assay for measurement of the activity of small molecule inhibitors on Zika virus induced Caspase-3 activity in human astrocytoma cells (AID 1224859). An outline of the steps:
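SNB-19 astrocytoma cells, 250/well, pretreated 1 h with compounds, then Zika virus at 2 FFU/cell for 6 h at 37 C; Caspase-Glo 3/7 luminescence after 30 min; percent inhibition normalised to uninfected and infected controls.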
(In qHTS, concentration-response curves come from the screen itself.)

Assay [2] can be described thus: qHTS assay to identify small molecule inhibitors of chordoma cells - UCH-2 (AID 1259356). Also: series mostly up to about 46 µM.
Assay [3] concerns the target Atrial natriuretic peptide receptor 2 (Homo sapiens) (UniProt P20594). Briefly: Natriuretic polypeptide receptor (hNpr2) antagonism - Pilot subtype selectivity assay (AID 1347050; calls by dose curve; also: potency is read from the fitted curve at half-maximal effect). Put shortly: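 Read-out: GloSensor luminescence (CCD imager), baseline vs post-stimulation. HEK293 cells expressing hNpr2; compounds pre-incubated 30-50 min at ambient temperature; hNppC 1 nM final, 20 min.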

Assay [4] is described as follows: NS1 protein of Zika virus - qHTS assay to identify small molecule inhibitors in human HEK 293 cells (AID 1347053). Also: series mostly up to about 46 µM; nearly all actives have a fitted effect of over 55% in size. An outline of the steps:
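Compound-treated (1 h pre-infection) HEK 293 cells infected with ZIKV MR766, MOI = 0.5; after 24 h at 37 C, NS1 read by TR-FRET; data normalized to uninfected and infected controls.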

The target in assay [5] is T1, Tyrosine-protein phosphatase non-receptor type substrate 1 (Homo sapiens) + Leukocyte surface antigen CD47 (Homo sapiens) (UniProt P78324+Q08722). Briefly: CD47-SIRPalpha protein protein interaction - LANCE assay qHTS validation (AID 1347057; active = well fitted curve in the direction sought with a large enough effect in the signal ratio, with a control signal flat, not every such curve was filed as active; the % refers to the signal ratio; also: series mostly up to about 38 µM). An outline of the steps:
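Inhibition of soluble CD47/SIRPalpha ectodomain association by titrated compounds, measured as 665/615 nm time-resolved FRET ratio after sequential 30 min room-temperature incubations.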

The target in assay [6] is T1, Tyrosine-protein phosphatase non-receptor type substrate 1 (Homo sapiens) + Leukocyte surface antigen CD47 (Homo sapiens). The assay can be described thus: CD47-SIRPalpha protein protein interaction - HTRF assay qHTS validation (AID 1347058; active = well fitted curve in the direction sought with a large enough effect in the signal ratio, not every such curve was filed as active; the % refers to the signal ratio; also: series mostly up to about 38 µM). An outline of the steps: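 Soluble extracellular domains (6His-CD47, Avi-tag-biotinylated SIRPalpha) in PBS pH 7.4 with 0.05% IGEPAL CA-630. Compounds were preincubated 30 min at RT with CD47 and anti-His-Eu, then SIRPalpha and SAV-XL665 were added. TR-FRET 665/615 ratio.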
(Time-resolved FRET reads energy transfer from a long-lived donor to a nearby acceptor.)

Assay [7] deals with Parathyroid hormone/parathyroid hormone-related peptide receptor (Homo sapiens) (UniProt Q03431). The assay can be described thus: qHTS for PTHR1 Agonists: Optimization Screen against the NCGC LOPAC library (AID 1347079).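 Also: GloSensor cAMP luminescence in HEK-293 GP2 cells expressing human PTHR1 with IBMX.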 Put shortly: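 Signal increase flags agonism. GP2 cells, derived from HEK-293, express human PTHR1 and a GloSensor cAMP construct.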
Assay [8] is described as follows: qHTS of pediatric cancer cell lines to identify multiple opportunities for drug repurposing: Primary screen for TC32 cells (AID 1347089). Also: nearly all actives have a fitted effect of over 60% in size. An outline of the steps:
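In the primary qHTS, MIPE compounds were tested at 11 concentrations (0.78 nM to 46 µM) and NPC compounds at 8 (0.59 nM to 46 µM) on TC32 cells for 48 h. CellTiter-Glo luminescence gave viability.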

Assay [9] is described as follows: qHTS of pediatric cancer cell lines to identify multiple opportunities for drug repurposing: Primary screen for DAOY cells (AID 1347090). Also: series mostly up to about 46 µM; nearly all actives have a fitted effect of over 55% in size. An outline of the steps: (§1)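 Eight- or eleven-point concentration series, 48 h treatment at 37 degrees C in growth media; readout CellTiter-Glo luminescence. Potency and efficacy were taken from the concentration-response curves.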

The nature of assay [10]: qHTS of pediatric cancer cell lines to identify multiple opportunities for drug repurposing: Primary screen for SJ-GBM2 cells (AID 1347091). Put shortly: as §1
Assay [11] in a line: qHTS of pediatric cancer cell lines to identify multiple opportunities for drug repurposing: Primary screen for A673 cells (AID 1347092). Also: nearly all actives have a fitted effect of over 45% in size. An outline of the steps: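 48 h compound exposure, A673, 500-1,000 cells/well, 37 degrees C/5% CO2. MIPE: 11-point, 0.78 nM-46 µM; NPC: 8-point, 0.59 nM-46 µM (final). Readout CellTiter-Glo luminescence after 15 min RT.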
A short description of assay [12]: P-glycoprotein substrates identified in KB-8-5-11 adenocarcinoma cell line, qHTS therapeutic library screen (AID 1346987). Also: series mostly up to about 44 µM; nearly all actives have a fitted effect of over 65% in size. An outline of the steps:
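Human cervical adenocarcinoma KB-8-5-11 cells, selected in colchicine to over-express P-gp and assayed without it, were exposed for 72 h to titrated compounds. An ATP-based luminescent viability signal gave AC50.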

The nature of assay [13]: Natriuretic polypeptide receptor (hNpr1) antagonism - Pilot counterscreen GloSensor control cell line (AID 1347045; calls by dose curve; also: series mostly up to about 38 µM). Put shortly: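 The SNP-driven cGMP luminescence signal (50 uM, 20 min, room temperature) was measured in GloSensor HEK293 control cells. Compounds were tested as a LOPAC titration series and preincubated for 30-50 min.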
(A counterscreen serves to expose hits that act by an unwanted route or on another target.)

Assay [14] concerns the target Atrial natriuretic peptide receptor 1 (Homo sapiens) (UniProt P16066). Briefly: Natriuretic polypeptide receptor (hNpr1) antagonism - Pilot screen (AID 1347049; calls by dose curve;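 also: HEK293 cells with hNpr1 and GloSensor cGMP luciferase stimulated by 0.1 nM hNppA; agonist-evoked cGMP luminescence read 20 min after hNppA addition; series mostly up to about 58 µM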). An outline of the steps: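 Cells expressing receptor plus cGMP biosensor are seeded and incubated overnight at 37C, then loaded with GloSensor reagent (2% final) at room temperature for 2 h. Library compounds go on for 30 min. A pre-read precedes agonist (hNppA, 0.1 nM final) and a 20-min readout.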

Assay [15] deals with T1, Tyrosine-protein phosphatase non-receptor type substrate 1 (Homo sapiens) + Leukocyte surface antigen CD47 (Homo sapiens). The assay can be described thus: CD47-SIRPalpha protein protein interaction - Alpha assay qHTS validation (AID 1347059).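 Also: bead proximity luminescence from CD47 binding SIRPalpha after compound preincubation with SIRPalpha.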 Put shortly: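 In PBS (pH 7.4) with 0.05% IGEPAL CA-630, compound is preincubated with biotin-Avi-SIRPalpha ectodomain before His-CD47 ectodomain and affinity beads are added. Light-protected room-temperature incubations; AlphaScreen readout.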

Assay [16] in a line: qHTS assay to identify small molecule inhibitors of chordoma cells - UCH-1 (AID 1259355). Also: nearly all actives have a fitted effect of over 55% in size. An outline of the steps: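 A 48hr growth-inhibition format: each drug tested at 15 concentrations together with added auranofin, camptothecin, doxorubicin, rubitecan and topotecan, with cell viability quantified as CellTiter-Glo luminescence.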

Unmarked numbers belong to inactive results. Records with an inconclusive call do not appear. Activity calls are given as the source filed them. Unless noted, calls follow the shape of the dose curve; as a rule, active = well fitted curve in the direction sought with a large enough effect; inconclusive = small, poorly fitted or top-dose-only effect, or another doubt; inactive = no such curve, though single readings can be large; an effect the other way counts as inactive or inconclusive.

T1 sequence (P78324 whole entry, looked up, the tested form may be a part): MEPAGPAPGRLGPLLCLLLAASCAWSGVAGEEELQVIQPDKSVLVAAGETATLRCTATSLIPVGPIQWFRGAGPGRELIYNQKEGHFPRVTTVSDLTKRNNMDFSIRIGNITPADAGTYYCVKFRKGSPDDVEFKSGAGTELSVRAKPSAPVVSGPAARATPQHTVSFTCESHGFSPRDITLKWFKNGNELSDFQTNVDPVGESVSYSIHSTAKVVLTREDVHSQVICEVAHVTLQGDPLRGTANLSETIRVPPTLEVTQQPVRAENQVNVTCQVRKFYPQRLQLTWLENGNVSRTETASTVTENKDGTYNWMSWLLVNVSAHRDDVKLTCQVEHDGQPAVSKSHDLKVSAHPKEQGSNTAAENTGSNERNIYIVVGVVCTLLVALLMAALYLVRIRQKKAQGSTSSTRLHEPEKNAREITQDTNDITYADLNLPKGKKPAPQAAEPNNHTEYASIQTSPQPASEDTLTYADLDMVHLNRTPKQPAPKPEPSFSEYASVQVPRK
T1 sequence (Q08722 whole entry, looked up, the tested form may be a part): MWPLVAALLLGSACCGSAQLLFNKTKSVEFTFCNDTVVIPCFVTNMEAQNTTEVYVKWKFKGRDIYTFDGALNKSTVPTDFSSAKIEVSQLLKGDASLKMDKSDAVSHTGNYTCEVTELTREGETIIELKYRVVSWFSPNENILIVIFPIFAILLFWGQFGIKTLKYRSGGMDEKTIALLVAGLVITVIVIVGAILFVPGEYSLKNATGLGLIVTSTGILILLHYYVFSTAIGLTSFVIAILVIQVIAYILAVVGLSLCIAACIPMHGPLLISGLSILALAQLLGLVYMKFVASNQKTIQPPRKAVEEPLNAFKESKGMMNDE
Chain of Atrial natriuretic peptide receptor 1 (Homo sapiens) (P16066 whole entry, looked up): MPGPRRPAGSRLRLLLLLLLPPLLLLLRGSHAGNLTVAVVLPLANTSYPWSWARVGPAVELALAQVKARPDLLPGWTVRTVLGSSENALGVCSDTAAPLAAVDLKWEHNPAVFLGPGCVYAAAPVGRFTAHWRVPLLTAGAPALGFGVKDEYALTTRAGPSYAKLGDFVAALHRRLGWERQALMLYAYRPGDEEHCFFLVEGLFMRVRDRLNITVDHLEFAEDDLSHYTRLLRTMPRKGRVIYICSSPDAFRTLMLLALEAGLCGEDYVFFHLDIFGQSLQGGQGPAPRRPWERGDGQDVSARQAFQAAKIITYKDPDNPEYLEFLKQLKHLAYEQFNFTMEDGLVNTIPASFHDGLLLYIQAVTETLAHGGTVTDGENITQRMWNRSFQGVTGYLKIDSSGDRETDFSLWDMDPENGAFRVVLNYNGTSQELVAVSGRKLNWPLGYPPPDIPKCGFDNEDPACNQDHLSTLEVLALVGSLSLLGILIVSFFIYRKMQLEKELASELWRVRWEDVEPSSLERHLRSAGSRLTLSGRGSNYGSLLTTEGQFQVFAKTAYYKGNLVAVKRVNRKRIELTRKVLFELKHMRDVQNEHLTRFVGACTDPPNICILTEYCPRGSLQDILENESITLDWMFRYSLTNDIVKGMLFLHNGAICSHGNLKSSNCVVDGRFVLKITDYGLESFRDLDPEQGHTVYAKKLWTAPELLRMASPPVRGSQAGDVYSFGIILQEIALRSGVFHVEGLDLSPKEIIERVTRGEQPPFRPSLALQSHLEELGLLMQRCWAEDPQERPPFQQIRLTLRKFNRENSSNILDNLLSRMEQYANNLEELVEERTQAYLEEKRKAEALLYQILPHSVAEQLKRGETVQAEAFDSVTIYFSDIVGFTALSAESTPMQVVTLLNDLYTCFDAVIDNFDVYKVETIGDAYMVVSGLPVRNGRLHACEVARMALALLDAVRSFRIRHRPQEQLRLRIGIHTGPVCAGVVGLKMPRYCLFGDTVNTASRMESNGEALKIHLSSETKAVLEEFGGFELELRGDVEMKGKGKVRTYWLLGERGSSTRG
Chain of Atrial natriuretic peptide receptor 2 (Homo sapiens) (P20594 whole entry, looked up): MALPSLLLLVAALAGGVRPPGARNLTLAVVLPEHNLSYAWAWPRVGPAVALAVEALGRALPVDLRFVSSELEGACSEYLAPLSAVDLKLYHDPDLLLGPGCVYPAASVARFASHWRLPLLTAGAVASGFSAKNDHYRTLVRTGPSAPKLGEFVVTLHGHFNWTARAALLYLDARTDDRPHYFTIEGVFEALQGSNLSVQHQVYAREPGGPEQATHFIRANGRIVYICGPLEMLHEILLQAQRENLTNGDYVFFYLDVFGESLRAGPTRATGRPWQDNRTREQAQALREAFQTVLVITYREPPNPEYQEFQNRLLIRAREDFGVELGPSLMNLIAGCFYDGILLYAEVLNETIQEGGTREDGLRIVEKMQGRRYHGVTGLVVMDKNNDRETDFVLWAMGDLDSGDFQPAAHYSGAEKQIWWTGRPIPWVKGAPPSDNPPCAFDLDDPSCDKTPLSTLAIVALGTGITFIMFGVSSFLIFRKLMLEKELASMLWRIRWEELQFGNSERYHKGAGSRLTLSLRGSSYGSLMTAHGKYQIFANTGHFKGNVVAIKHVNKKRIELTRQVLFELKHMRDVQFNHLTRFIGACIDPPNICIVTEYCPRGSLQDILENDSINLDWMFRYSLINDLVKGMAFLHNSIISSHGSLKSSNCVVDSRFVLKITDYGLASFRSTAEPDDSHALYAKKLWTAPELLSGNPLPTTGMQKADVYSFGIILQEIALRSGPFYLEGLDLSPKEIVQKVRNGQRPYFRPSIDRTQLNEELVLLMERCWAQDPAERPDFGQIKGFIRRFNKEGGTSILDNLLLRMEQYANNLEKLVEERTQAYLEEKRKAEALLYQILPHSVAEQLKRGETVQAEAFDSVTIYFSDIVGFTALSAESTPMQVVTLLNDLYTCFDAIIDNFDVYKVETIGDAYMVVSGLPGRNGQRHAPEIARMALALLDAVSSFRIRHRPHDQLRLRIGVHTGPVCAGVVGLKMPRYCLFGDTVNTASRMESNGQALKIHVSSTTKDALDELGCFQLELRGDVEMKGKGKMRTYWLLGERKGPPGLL
Chain of Parathyroid hormone/parathyroid hormone-related peptide receptor (Homo sapiens) (Q03431 whole entry, looked up): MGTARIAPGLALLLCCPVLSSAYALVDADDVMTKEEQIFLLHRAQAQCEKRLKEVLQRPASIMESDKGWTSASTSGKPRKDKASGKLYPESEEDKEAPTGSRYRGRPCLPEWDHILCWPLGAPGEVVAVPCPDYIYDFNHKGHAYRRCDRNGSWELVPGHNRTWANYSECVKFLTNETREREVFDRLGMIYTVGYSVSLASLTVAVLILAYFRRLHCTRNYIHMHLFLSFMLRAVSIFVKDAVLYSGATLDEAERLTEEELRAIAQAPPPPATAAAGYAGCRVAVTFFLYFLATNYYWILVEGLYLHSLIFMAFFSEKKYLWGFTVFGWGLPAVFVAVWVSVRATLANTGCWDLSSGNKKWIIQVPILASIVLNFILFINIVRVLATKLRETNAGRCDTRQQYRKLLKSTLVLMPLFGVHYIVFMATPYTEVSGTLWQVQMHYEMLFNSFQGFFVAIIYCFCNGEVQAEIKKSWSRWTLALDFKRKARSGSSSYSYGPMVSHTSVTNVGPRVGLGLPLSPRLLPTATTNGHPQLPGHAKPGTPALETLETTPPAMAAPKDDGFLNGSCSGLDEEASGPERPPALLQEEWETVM

`CN1CCN(C2=Nc3ccccc3Oc3ccc(Cl)cc32)CC1`: the call in [1], in assay [4], in assay [5], in assay [6] and in assay [7] was inactive. The Potency entry in assay [2], in [8], in assay [9], in assay [10] and in [11] was “inactive” in each case. In assay [3], the Potency is 16.5 µM (active).

For the compound `Cc1nc2c([nH]1)c(=O)n(C)c(=O)n2Cc1ccco1`, the result in assay [1], in [4], in [5], in [6] and in [7] was inactive. Further, the Potency result in assay [2], in assay [12], in assay [13], in assay [14], in assay [3] and in assay [15] was “inactive” throughout. The Potency entry in assay [8], in assay [9], in assay [10] and in assay [11] was “inactive” each time.

Take `COCCOC(=O)C1=C(C)NC(C)=C(C(=O)OC(C)C)C1c1cccc([N+](=O)[O-])c1` (centres undefined): the call in assay [1], in assay [4], in assay [5] and in assay [7] was inactive. For the same compound, the Potency entry in assay [2], in assay [13], in assay [14], in assay [3], in assay [15] and in assay [8] was “inactive” each time.

Consider `CCN1CCC[C@H]1CNC(=O)c1c(O)c(Cl)cc(Cl)c1OC`, for which the result in assay [1], in [4], in assay [5] and in [7] was inactive. Moreover, the Potency result in assay [2], in [12], in assay [14], in [3], in [15] and in assay [8] was “inactive” in each case. The Potency result in assay [9], in assay [10] and in assay [11] was “inactive” each time.

For `C[C@@H](O)[C@H]1C(=O)N2C(C(=O)O)=C(SCCN=CN)C[C@H]12`, the outcome in assay [1], in assay [4], in assay [5], in [6] and in [7] was inactive. For the same compound, the Potency result in assay [2], in [12], in assay [14], in [3], in [8] and in [10] was “inactive” throughout. Also, the Potency entry in [11] is “inactive”.

In the case of `CCc1cccc(N(C)C(N)=Nc2cccc3ccccc23)c1`, the call in [1], in assay [4], in assay [5] and in assay [7] was inactive. Also, the Potency entry in assay [2], in assay [14], in assay [3], in [15], in assay [9] and in assay [10] was “inactive” each time.

Turning to `CCN(CC)CCOCCOC(=O)C1(c2ccccc2)CCCC1`, the compound was called inactive in assay [1], in assay [4], in assay [5], in assay [6] and in [7]. Moreover, the Potency result in [2], in assay [14], in [3], in assay [15], in assay [8] and in assay [9] was “inactive” each time. In addition, the Potency result in assay [10] and in [11] was “inactive” in each case.

`CN1C[C@H](C(=O)N[C@]2(C)O[C@@]3(O)[C@@H]4CCCN4C(=O)[C@H](Cc4ccccc4)N3C2=O)C[C@@H]2c3cccc4[nH]cc(c34)C[C@H]21`: the compound was called inactive in assay [1], in assay [4], in [5], in assay [6] and in assay [7]. For the same compound, the Potency result in assay [2], in assay [12], in assay [13], in assay [14], in [3] and in assay [8] was “inactive” throughout. The Potency entry in assay [9] was “inactive”.

Take `CCOC(=O)C1=C(C)NC(C)=C(C(=O)OC)C1c1cccc(Cl)c1Cl` (centres undefined): the result in [1], in assay [4], in assay [5], in assay [6] and in assay [7] was inactive. Besides, the Potency entry in assay [2], in assay [12], in assay [13], in assay [14], in assay [3] and in [15] was “inactive” in each case. The Potency result in assay [8], in assay [9], in assay [10] and in assay [11] was “inactive” throughout.

With `COC(=O)[C@@H](N)Cc1ccc(O)c(O)c1`, the Potency result in assay [16], in assay [2], in [12], in [13], in [14] and in [3] was “inactive” throughout. Further, the Potency entry in assay [8], in assay [9], in assay [10] and in assay [11] was “inactive” in each case. The result in assay [4], in assay [5], in assay [6] and in assay [7] was inactive.

`CN(C)CCN(Cc1cccs1)c1ccccn1`: the outcome in assay [1], in assay [4], in assay [5], in assay [6] and in [7] was inactive. The Potency entry in [2], in assay [13], in [14], in assay [3], in assay [15] and in [8] was “inactive” each time. In addition, the Potency entry in [10] and in assay [11] was “inactive” in each case.

With `Cc1nc2ccccn2c(=O)c1CCN1CCC(C(=O)c2ccc(F)cc2)CC1`, the outcome in assay [1], in assay [4], in [5] and in assay [7] was inactive. Further, the Potency result in [2], in assay [13], in assay [14], in [3], in [15] and in [8] was “inactive” each time. In addition, the Potency result in [10] was “inactive”.

Values taken from PubChem BioAssay (NCATS).
